Here are results for 15 compounds from PubChem BioAssay (Tox21).

Assay [1] in a line: qHTS assay to identify small molecule agonists of the vitamin D receptor (VDR) signaling pathway - cell viability counter screen (AID 743224). Further: nearly all actives have a fitted effect of over 50% in size. Further: potency means the concentration at half of the fitted maximal effect. In outline:
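VDR-bla cells, 4 h after plating, exposed to compounds for 16 h at 37C; viability then read in the same wells as CellTiter-Glo luminescence after 30 min at room temperature, following the bla FRET read.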
A general note: In qHTS, concentration-response curves come from the screen itself.

A short description of assay [2]: qHTS assay to identify small molecule agonists of the NFkB signaling pathway - cell viability counter screen (AID 1159515; calls by dose curve; further: nearly all actives have a fitted effect of over 55% in size). In outline:
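NFkB-bla ME-180 cells, 2,000/well, plated overnight at 37 C; compound added for 5 hr at 37 C. Viability read in the same wells as the bla reporter, by CellTiter-Glo luminescence after 30 min at room temperature.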

Assay [3] in a line: qHTS assay to identify small molecule agonists of the endoplasmic reticulum stress response signaling pathway (AID 1159516; active means well fitted activation curve with a large enough effect in the signal ratio in the repeat runs, not every such curve was filed as active; the % refers to the signal ratio; further: potency means the concentration at half of the fitted maximal effect). The method, boiled down:
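CellSensor ESRE-bla HeLa cells, 1,500 per well, plated overnight, then exposed to compounds for 5 hr at 37 C. Beta-lactamase reporter read with LiveBLAzer B/G FRET substrate after 2 hr at room temperature, 405 nm excitation, 460 and 530 nm emission.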

Assay [4] is described as follows: qHTS assay to identify small molecule antagonists of the retinoid-related orphan receptor gamma (ROR-gamma) signaling pathway - cell viability counter screen (AID 1159520). Further: nearly all actives have a fitted effect of over 50% in size. In outline:
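Cytotoxicity was read from cellular ATP (CellTiter-Glo luminescence) after 16 hr at 37 C with 1 uM doxycycline induction. The inducer was added 2 hr after compound transfer to Tet-on ROR gamma CHO cells.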

Assay [5] deals with Nuclear receptor ROR-gamma (Homo sapiens) (UniProt P51449). The assay can be described thus: qHTS assay to identify small molecule antagonists of the retinoid-related orphan receptor gamma (ROR-gamma) signaling pathway (AID 1159521;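 further: CHO cells with doxycycline inducible ROR-gamma driving an RORE luciferase reporter; top concentration of the series differs between compounds; nearly all actives have a fitted effect of over 50% in size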). The method, boiled down: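 CHO cells expressing RORγ under a TET-on promoter, luciferase under RORE control. Dox 1 uM final, 16 h; compounds added 2 h prior. Luminescence decrease measured.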

The nature of assay [6]: qHTS assay to identify small molecule agonists of the AP-1 signaling pathway - cell viability counter screen (AID 1159525; calls by dose curve; further: nearly all actives have a fitted effect of over 55% in size). In outline: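 Luminescent ATP readout (Cell Titer Glo, 30 min RT), normalised to DMSO and tetra n-octyl ammonium bromide controls. Cells were ME-180 AP-1-bla in 0.5% dialyzed FBS Opti-MEM, with a 5 h, 37 °C compound exposure.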
A short description of assay [7]: qHTS assay to identify small molecule agonists of the AP-1 signaling pathway (AID 1159526; calls by dose curve).
Assay [8] in a line: qHTS assay to identify small molecule antagonists of the retinoid acid receptor (RAR) signaling pathway - cell viability counter screen (AID 1159551). Further: nearly all actives have a fitted effect of over 35% in size. The method, boiled down:
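C3RL4 RARE-luciferase cells, 1,000/well, incubated overnight, then dosed with compound plus 1 uM retinol (final). After 6 hr at 37 C, viability read by CellTiter-Glo ATP luminescence following 30 min at room temperature.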

Assay [9] in a line: qHTS assay to identify small molecule agonists of the retinoic acid receptor (RAR) signaling pathway (AID 1159553). The settings on record: C3RL4 RARE luciferase reporter, agonist, 6 h; activation: at 73.3 µM (top of the series) unless noted. In outline: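 C3RL4 RARE-luciferase cells were seeded at 1,000/well and grown overnight at 37 C, then exposed to compounds for 6 hr at 37 C, 5% CO2. Luciferase reagent was added and luminescence was read after 30 min at room temperature.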

Assay [10] can be described thus: qHTS assay to identify small molecule antagonists of the vitamin D receptor (VDR) signaling pathway - cell viability counter screen (AID 743225). Further: nearly all actives have a fitted effect of over 50% in size. In outline: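 Luminescent cell viability (CellTiter-Glo) in VDR-bla HEK 293T cells after 16 h compound exposure at 37C in the presence of 3 nM final 1-alpha,25-dihydroxy vitamin D3.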
The nature of assay [11]: qHTS assay to identify small molecule antagonists of the retinoic acid receptor (RAR) signaling pathway (AID 1159552; further: nearly all actives have a fitted effect of over 50% in size). In outline: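 Readout: luciferase luminescence, 30 min post-reagent at RT. Setup: C3RL4 RARE reporter cells, compounds plus retinol 1 uM final, 6 hr incubation at 37 C and 5% CO2.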
A short description of assay [12]: qHTS assay to identify small molecule agonists of the RXR signaling pathway - cell viability counter screen (AID 1159529). The method, boiled down: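 Same-well viability check after the LiveBLAzer FRET read: CellTiter-Glo added, luminescence measured after 30 min at room temperature. Reporter HEK 293T cells had been treated with compounds for 16 hr following a 5 hr preincubation.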

For assay [13], the target named is Retinoic acid receptor RXR-alpha (Homo sapiens) (UniProt P19793). The assay is described as follows: qHTS assay to identify small molecule agonists of the RXR signaling pathway (AID 1159527; calls by dose curve; further: nearly all actives have a fitted effect of over 35% in size; further: potency means the concentration at half of the fitted maximal effect). In outline: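 Beta-lactamase reporter assay, agonist format. Engineered HEK 293T line, charcoal-stripped FBS at 2%, overnight (16 hr) exposure, fluorescence at 460 and 530 nm after 405 nm excitation.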
Sequence of Retinoic acid receptor RXR-alpha (Homo sapiens) (P19793 whole entry, looked up): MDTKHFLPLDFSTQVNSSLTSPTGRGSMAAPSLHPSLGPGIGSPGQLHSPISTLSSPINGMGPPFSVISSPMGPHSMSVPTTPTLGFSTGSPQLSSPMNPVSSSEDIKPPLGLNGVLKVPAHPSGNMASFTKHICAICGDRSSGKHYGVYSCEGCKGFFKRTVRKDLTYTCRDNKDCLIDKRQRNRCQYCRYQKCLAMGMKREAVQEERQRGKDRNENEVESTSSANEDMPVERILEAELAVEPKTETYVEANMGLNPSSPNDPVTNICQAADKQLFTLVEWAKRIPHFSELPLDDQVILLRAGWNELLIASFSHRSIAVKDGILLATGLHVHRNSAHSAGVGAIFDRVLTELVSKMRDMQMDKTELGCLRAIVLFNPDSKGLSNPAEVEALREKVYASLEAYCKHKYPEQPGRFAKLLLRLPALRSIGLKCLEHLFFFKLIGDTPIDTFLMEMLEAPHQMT

The nature of assay [14]: qHTS assay to identify small molecule antagonists of the estrogen related receptor (ERR) signaling pathway - cell viability counter screen (AID 1224818). The method, boiled down: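 ERR cells, 2,000 per well, compound added after 6 h and incubated 17.5 h at 37 C. Viability read by CellTiter-Fluor fluorescence after a further 30 min at 37 C.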
Assay [15] in a line: qHTS assay to identify small molecule antagonists of the estrogen related receptor (ERR) signaling pathway (AID 1224819). In outline:
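ERR reporter cell line (NTP) plated at 2,000 cells/well, settled 6 h at 37C/5% CO2, then exposed to LOPAC compounds for 18 h at 37C. One-Glo luciferase luminescence read after 30 min at room temperature.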

Assay [16] in a line: qHTS assay to identify small molecule agonists of the estrogen related receptor (ERR) signaling pathway (AID 1224820). In outline: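 ERR reporter cell line (from NTP), 2,000 cells/well, incubated 6 h before compound addition, then 18 h at 37 C. Luminescence measured 30 min after One-Glo reagent at room temperature.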
Assay [17] has as its system estrogen-related receptor alpha (ERRalpha) with PGC-1alpha coactivator, human. The assay can be described thus: qHTS assay to identify small molecule antagonists of the estrogen related receptor signaling pathway with the pleiotropic PPARgamma coactivator (PGC) (AID 1224821; calls by dose curve). The method, boiled down:
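PGC/ERR reporter cell line, plated 6 h before compound addition, then exposed 18 h at 37 °C. Luciferase activity read by luminescence 30 min after One-Glo addition; decrease indicates antagonism.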

A short description of assay [18]: qHTS assay to identify small molecule antagonists of the estrogen related receptor signaling pathway with the pleiotropic PPARgamma coactivator (PGC) cell viability counter screen (AID 1224822). In outline: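 PGC/ERR cells rested 6 h, then compound-treated 17.5 h at 37 C. CellTiter-Fluor added for 30 min at 37 C, viability measured by fluorescence intensity.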

The nature of assay [19]: qHTS assay to identify small molecule agonists of the estrogen related receptor signaling pathway with the pleiotropic PPARgamma coactivator (PGC) (AID 1224823). In outline: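 PGC/ERR reporter cells seeded 6 h, then exposed to compounds (23 nL in DMSO) for 18 h at 37 C. One-Glo luciferase luminescence read after 30 min at room temperature.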

Structures are written as SMILES. Inconclusive results are not listed. Calls of active or inactive are those of the source. Unless noted, the call rests on the fitted dose curve; in most records, active means well fitted curve in the direction sought with a large enough effect in the repeat runs; inconclusive means weak or mixed curves; inactive means no such curve, though single readings can be large; an effect the other way counts as inactive or inconclusive.

Consider `Clc1nnc(Cl)c2ccccc12`, for which the Potency result in assay [1], in [2], in assay [3], in assay [4], in assay [5] and in assay [6] was “inactive” throughout. Besides, the Potency result in assay [7], in assay [8] and in assay [9] was “inactive” each time.

`CCC(CC)(CC(=O)Nc1cccc(/C=C/c2nc(C3CCC3)cs2)c1)C(=O)O`: the Potency result in assay [1], in [10], in assay [2], in [3], in [4] and in [5] was “inactive” throughout. For the same compound, the Potency entry in assay [6], in assay [7], in assay [8] and in assay [11] was “inactive” throughout.

As for `CC(=O)Oc1cc2c(s1)CCN(C(C(=O)C1CC1)c1ccccc1F)C2` (configuration not stated), the Potency result in assay [1], in assay [2], in assay [3], in assay [4], in assay [5] and in assay [6] was “inactive” in each case. Further, the Potency entry in assay [7], in assay [12], in [8] and in assay [9] was “inactive” throughout.

In the case of `OC1CCCc2ccccc21` (configuration not stated), the Potency result in assay [1], in [10], in [2], in assay [3], in assay [4] and in [5] was “inactive” each time. For the same compound, the Potency entry in assay [6], in assay [7], in assay [13], in assay [12] and in [8] was “inactive” throughout.

For `CCCC(=O)OC(C)(C)Cc1ccccc1`, the Potency entry in assay [1], in assay [2], in assay [3], in assay [4], in assay [5] and in assay [6] was “inactive” each time. The Potency result in assay [7], in assay [13], in [8] and in [9] was “inactive” in each case.

With `CCCCCCOC(=O)C(C)CC` (configuration not stated), the Potency result in [1], in assay [10], in [2], in assay [3], in [4] and in assay [5] was “inactive” in each case. Also, the Potency entry in assay [6], in assay [7], in assay [13], in [8], in [11] and in assay [9] was “inactive” throughout.

For `CN1CCN2c3ccccc3Cc3ccccc3C2C1` (configuration not stated), the Potency entry in assay [1], in assay [10], in [2], in assay [3], in assay [4] and in assay [5] was “inactive” each time. In addition, the Potency result in assay [6], in assay [13], in assay [12], in assay [8], in assay [11] and in assay [9] was “inactive” in each case. Moreover, the Potency result in [15], in assay [17] and in [18] was “inactive” throughout. The outcome in assay [14], in [16] and in assay [19] was inactive.

Consider `CCCC(=O)OCOC(=O)C1=C(C)NC(C)=C(C(=O)OC)C1c1cccc(Cl)c1Cl` (configuration not stated), for which the Potency result in assay [1], in assay [10], in assay [2], in assay [3], in assay [4] and in assay [5] was “inactive” each time. Further, the Potency result in assay [6], in assay [7], in [13], in assay [12] and in assay [8] was “inactive” in each case.

With `COC(=O)c1ccccc1OC`, the Potency result in [1], in [10], in assay [2], in assay [3], in assay [4] and in assay [5] was “inactive” throughout. Further, the Potency entry in assay [6], in [7], in [13], in [8], in assay [11] and in assay [9] was “inactive” throughout.

For the compound `O=S(=O)(O)c1ccc(Nc2nc(Nc3ccc(/C=C/c4ccc(Nc5nc(Nc6ccc(S(=O)(=O)O)cc6)nc(N(CCO)CCO)n5)cc4S(=O)(=O)O)c(S(=O)(=O)O)c3)nc(N(CCO)CCO)n2)cc1`, the Potency entry in assay [1], in assay [2], in assay [4], in [5], in assay [6] and in assay [12] was “inactive” in each case. The Potency result in assay [8], in assay [11] and in assay [9] was “inactive” in each case. Further, the Potency in assay [3] was 37.1 µM (active); in [13], 26.3 µM (active).

In the case of `CC(=O)CC(=O)Nc1ccc(S(=O)(=O)O)cc1`, the Potency result in [1], in [10], in assay [2], in assay [3], in assay [4] and in assay [6] was “inactive” throughout. In addition, the Potency result in assay [7], in assay [13] and in assay [8] was “inactive” each time.

Take `O=C(O)[C@H](O)[C@@H](O)[C@H](O[C@@H]1O[C@H](CO)[C@H](O)[C@H](O)[C@H]1O)[C@H](O)CO`: the Potency entry in assay [1], in assay [10], in assay [2], in [3], in [4] and in [5] was “inactive” in each case. Further, the Potency result in [7], in assay [13] and in [8] was “inactive” in each case.

On to `FC(F)(F)c1cccc(Cl)c1`, for which the Potency result in assay [1], in [10], in assay [2], in [3], in assay [4] and in [6] was “inactive” in each case. In addition, the Potency entry in assay [7], in [13], in assay [12], in assay [8], in assay [11] and in assay [9] was “inactive” throughout.

Regarding `C=C(C)C(=O)OCCCCCCCCCC`, in [1], the Potency was 44 µM (active). In addition, the Potency entry in [10], in [2], in assay [3], in assay [4], in [5] and in [6] was “inactive” throughout.

Regarding `C=CCCC(=O)/C=C/C1C(C)=CCCC1(C)C` (configuration not stated), the Potency entry in [1], in assay [10], in [2], in [3], in [4] and in [6] was “inactive” throughout. In addition, the Potency entry in assay [7], in assay [13], in [8], in [11] and in assay [9] was “inactive” in each case.
